# Results as given in PubChem BioAssay (NCI).
# Compounds without any hit were thinned out: in the full panel of roughly 83,000, 20% have a hit.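 How to read the values: 0–100, growth inhibition (40 = 60% inhibited); 0, no net growth; -100 to 0, cell death (-40 = 40% of starting cells died; -100 = all dead).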 A number with no mark means an inactive call. Activity calls are given as the source filed them. How the source made its calls: active means growth percent below 10; inactive means the rest.
# Assays:
# Test in all cases: NCI-60 one-dose screen, 48 h (100 = growth as untreated, 0 = no growth, -100 = all killed)
# Conditions in all cases: 10 µM unless noted
# NCI-H23 lung = test system: NCI-H23 lung
# NCI-H226 lung = test system: NCI-H226 lung
# NCI-H322M lung = test system: NCI-H322M lung
# HOP-62 NSCLC = test system: HOP-62 NSCLC
# NCI-H460 lung = test system: NCI-H460 lung
# HOP-92 NSCLC = test system: HOP-92 NSCLC
# NCI-H522 lung = test system: NCI-H522 lung
# A549/ATCC NSCLC = test system: A549/ATCC NSCLC
# 786-0 renal = test system: 786-0 renal
# COLO 205 colon = test system: COLO 205 colon
Compound,growth (NCI-H23 lung),growth (NCI-H226 lung) [%],growth (NCI-H322M lung),growth (HOP-62 NSCLC),growth (NCI-H460 lung),growth (HOP-92 NSCLC),growth (NCI-H522 lung),growth (A549/ATCC NSCLC),growth (786-0 renal),growth (COLO 205 colon)
N#CC1=C(N)Oc2c(c(=O)[nH]c3ccc(Cl)cc23)C12C(=O)c1ccccc1C2=O,93.4%,88.2,93%,88.2%,92.5%,98.6%,105%,93.6%,96.4%,110%
O=C(O)CCN1C(=O)/C(=C/C(Cl)=C/c2ccccc2)SC1=S,21.3%,23.6,61%,53.9%,16.6%,53.7%,10.6%,44.8%,9.92% (active),13%
O=C(Cn1cc(CSc2nc3ccccc3o2)nn1)Nc1ccc(F)cc1F,96%,86.2,104%,114%,117%,,111%,113%,119%,127%
CCOC(=O)c1nn(-c2ccc(S(N)(=O)=O)cc2)c2nc(C)cc(=O)n12,98.5%,104,102%,102%,109%,,100%,102%,96.5%,114%
COc1ccc(-c2cc(-c3ccc(Cl)cc3)c(C#N)c(=O)n2Cc2ccc(C(=O)Nc3ccccc3N)cc2)cc1,77.2%,81.2,89.3%,71.6%,94.6%,,53.9%,109%,90.3%,95.8%
COc1ccc(Nc2ncc(Br)c(NCCCNC(=O)C3CCCC3)n2)cc1,30.3%,28.5,58.5%,22.4%,23.6%,,65.7%,38.9%,36.3%,21.6%
C=C1C(=O)O[C@H]2[C@H]1CC/C(COC(=O)NCc1ccc(Cn3c(=O)sn(CCCCC)c3=O)cc1)=C\CC[C@@]1(C)O[C@@H]21,78.6%,75.4,93.4%,81.2%,92.6%,-15.6% (active),-68.6% (active),89.3%,32.1%,-20.8% (active)
COC(=O)c1c2c(c(C)[n+]([O-])c1C)C(=O)C(NCc1cccc(OC)c1)=CC2=O,25.4%,83.2,22.6%,53.2%,14.6%,54.5%,10.8%,12.9%,54.3%,-63.4% (active)
Cn1ccnc1C(=O)/C=C/c1ccc(C(=O)Nc2ccc(Cl)cc2)cc1,-18.7% (active),16.8,0.414% (active),-4.38% (active),-28.7% (active),,-5.14% (active),6.96% (active),-78.8% (active),1.1% (active)
CCOC(=O)C#Cc1c(C(=O)OCC)nnn1Cc1ccc([N+](=O)[O-])cc1,86.2%,70.4,100%,113%,98.7%,,-33.4% (active),96.1%,65.6%,-22.2% (active)
CCCCn1c(=O)[nH]c(N)c([C@@H]2c3c([nH]c(=O)n(CCCC)c3=O)Oc3ccc4ccccc4c32)c1=O,13%,92,74.9%,73.6%,15.4%,,59%,94.6%,77.8%,
Cn1c(=O)cc2c3c(c(NCCCO)ccc31)C(=O)c1ccccc1-2,47.2%,38.4,41.4%,43.8%,16.8%,,22.2%,33.5%,38.6%,27.8%
Cc1nc2sc(C(=O)Nc3cccc4ccccc34)c(N)c2cc1C(O)c1ccccc1 (stereo not given),7.51% (active),46.1,51.4%,20.4%,0.274% (active),,-25.3% (active),9.88% (active),16.1%,-58.2% (active)
